Reference: the supplement of paper PMC10849652
About 8,800 targets were measured; listed, in parts, are those with a hit and a random draw of the rest. About 0.5% of all pairs of compound and target were hits. A number with no mark means an inactive call.

Experiments:
Assay in all cases: log2 fold change, soluble protein after heating vs DMSO (PISA); higher = thermal stabilisation; K562 lysate, 10 uM; active = over 0.2 and 3.5 SD of the protein, either way, in both replicates (recomputed)
alvocidib = compound: CN1CC[C@H](c2c(O)cc(O)c3c(=O)cc(-c4ccccc4Cl)oc23)[C@H](O)C1 [alvocidib]
Summary of the method: (§1)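 K562 pellets were dounce-homogenised in PBS pH 7.4 with 1 mM MgCl2, and the crude extract at 1 mg/mL protein was treated with 10 μM compound for 30 min. Aliquots were heated for 3 min across 48°C-58°C, pooled, and brought to 0.5% NP-40 at 4°C; soluble protein was the supernatant after 21,000xg for 90 min. Soluble protein was quantified by TMTpro 16plex LC-MS/MS with channel sums equalised, and reported as log2 fold change in thermal stability against DMSO controls, with values from duplicates.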

Tubastatin A = compound: CN1CCc2c(c3ccccc3n2Cc2ccc(C(=O)NO)cc2)C1 [Tubastatin A]
Summary of the method: as §1

[1] = compound: CNC(=O)C1=CC=CC=C1NC2=NC(=NC=C2Cl)NC3=C(C=C(C=C3)N4CCOCC4)OC
Summary of the method: as §1

defactinib = compound: CNC(=O)c1ccc(Nc2ncc(C(F)(F)F)c(NCc3nccnc3N(C)S(C)(=O)=O)n2)cc1 [defactinib]
Summary of the method: as §1

[2] = compound: CNc1nc(-c2ccc3c(N)n[nH]c3c2)cc(N2C[C@@H](C(=O)NC3CCCCC3)CC[C@H]2C)n1
Summary of the method: as §1

alisertib = compound: COc1cc(Nc2ncc3c(n2)-c2ccc(Cl)cc2C(c2c(F)cccc2OC)=NC3)ccc1C(=O)O [alisertib]
Summary of the method: as §1

gefitinib = compound: COc1cc2ncnc(Nc3ccc(F)c(Cl)c3)c2cc1OCCCN1CCOCC1 [gefitinib]
Summary of the method: as §1

pictilisib = compound: CS(=O)(=O)N1CCN(Cc2cc3nc(-c4cccc5[nH]ncc45)nc(N4CCOCC4)c3s2)CC1 [pictilisib]
Summary of the method: as §1

crizotinib = compound: C[C@@H](Oc1cc(-c2cnn(C3CCNCC3)c2)cnc1N)c1c(Cl)ccc(F)c1Cl [crizotinib]
Summary of the method: as §1

[3] = compound: C[C@H](C1=CC=C(C=C1)C(=O)NC2=C3C=CNC3=NC=C2)N
Summary of the method: as §1

duvelisib = compound: C[C@H](Nc1ncnc2nc[nH]c12)c1cc2cccc(Cl)c2c(=O)n1-c1ccccc1 [duvelisib]
Summary of the method: as §1

gandotinib = compound: Cc1cc(Nc2cc(CN3CCOCC3)c3nc(C)c(Cc4ccc(Cl)cc4F)n3n2)n[nH]1 [gandotinib]
Summary of the method: as §1

doramapimod = compound: Cc1ccc(-n2nc(C(C)(C)C)cc2NC(=O)Nc2ccc(OCCN3CCOCC3)c3ccccc23)cc1 [doramapimod]
Summary of the method: as §1

bafetinib = compound: Cc1ccc(NC(=O)c2ccc(CN3CC[C@H](N(C)C)C3)c(C(F)(F)F)c2)cc1Nc1nccc(-c2cncnc2)n1 [bafetinib]
Summary of the method: as §1

[4] = compound: Cc1cccc(CC(=O)N2CCc3c2ccc(-c2cn(C)c4ncnc(N)c24)c3F)n1
Summary of the method: as §1

encorafenib = compound: COC(=O)N[C@@H](C)CNc1nccc(-c2cn(C(C)C)nc2-c2cc(Cl)cc(NS(C)(=O)=O)c2F)n1 [encorafenib]
Summary of the method: as §1

[5] = compound: COC(=O)[C@H](CCSC)NC(=O)C1=C(C=C(C=C1)NC[C@H](CS)N)C2=CC=CC=C2
Summary of the method: as §1

[6] = compound: COc1cc2nc(-c3cc(F)ccc3O)nc(N[C@@H]3CNC[C@H]3C(C)(C)O)c2cc1OC
Summary of the method: as §1

lapatinib = compound: CS(=O)(=O)CCNCc1ccc(-c2ccc3ncnc(Nc4ccc(OCc5cccc(F)c5)c(Cl)c4)c3c2)o1 [lapatinib]
Summary of the method: as §1

tozasertib = compound: Cc1cc(Nc2cc(N3CCN(C)CC3)nc(Sc3ccc(NC(=O)C4CC4)cc3)n2)n[nH]1 [tozasertib]
Summary of the method: as §1

Chain of UniProt Q9Y570 (Q9Y570 whole entry, looked up): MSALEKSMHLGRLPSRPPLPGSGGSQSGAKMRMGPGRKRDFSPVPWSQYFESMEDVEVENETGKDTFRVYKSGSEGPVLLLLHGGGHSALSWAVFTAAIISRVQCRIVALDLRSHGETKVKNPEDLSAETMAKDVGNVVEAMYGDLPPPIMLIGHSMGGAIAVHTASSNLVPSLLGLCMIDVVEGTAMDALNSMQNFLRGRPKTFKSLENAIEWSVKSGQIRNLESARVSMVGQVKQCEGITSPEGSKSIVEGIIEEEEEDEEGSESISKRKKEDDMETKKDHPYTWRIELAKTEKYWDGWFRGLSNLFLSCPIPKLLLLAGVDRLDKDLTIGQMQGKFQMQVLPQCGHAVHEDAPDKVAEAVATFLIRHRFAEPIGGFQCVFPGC
Chain of UniProt Q9Y4D7 (Q9Y4D7 whole entry, looked up): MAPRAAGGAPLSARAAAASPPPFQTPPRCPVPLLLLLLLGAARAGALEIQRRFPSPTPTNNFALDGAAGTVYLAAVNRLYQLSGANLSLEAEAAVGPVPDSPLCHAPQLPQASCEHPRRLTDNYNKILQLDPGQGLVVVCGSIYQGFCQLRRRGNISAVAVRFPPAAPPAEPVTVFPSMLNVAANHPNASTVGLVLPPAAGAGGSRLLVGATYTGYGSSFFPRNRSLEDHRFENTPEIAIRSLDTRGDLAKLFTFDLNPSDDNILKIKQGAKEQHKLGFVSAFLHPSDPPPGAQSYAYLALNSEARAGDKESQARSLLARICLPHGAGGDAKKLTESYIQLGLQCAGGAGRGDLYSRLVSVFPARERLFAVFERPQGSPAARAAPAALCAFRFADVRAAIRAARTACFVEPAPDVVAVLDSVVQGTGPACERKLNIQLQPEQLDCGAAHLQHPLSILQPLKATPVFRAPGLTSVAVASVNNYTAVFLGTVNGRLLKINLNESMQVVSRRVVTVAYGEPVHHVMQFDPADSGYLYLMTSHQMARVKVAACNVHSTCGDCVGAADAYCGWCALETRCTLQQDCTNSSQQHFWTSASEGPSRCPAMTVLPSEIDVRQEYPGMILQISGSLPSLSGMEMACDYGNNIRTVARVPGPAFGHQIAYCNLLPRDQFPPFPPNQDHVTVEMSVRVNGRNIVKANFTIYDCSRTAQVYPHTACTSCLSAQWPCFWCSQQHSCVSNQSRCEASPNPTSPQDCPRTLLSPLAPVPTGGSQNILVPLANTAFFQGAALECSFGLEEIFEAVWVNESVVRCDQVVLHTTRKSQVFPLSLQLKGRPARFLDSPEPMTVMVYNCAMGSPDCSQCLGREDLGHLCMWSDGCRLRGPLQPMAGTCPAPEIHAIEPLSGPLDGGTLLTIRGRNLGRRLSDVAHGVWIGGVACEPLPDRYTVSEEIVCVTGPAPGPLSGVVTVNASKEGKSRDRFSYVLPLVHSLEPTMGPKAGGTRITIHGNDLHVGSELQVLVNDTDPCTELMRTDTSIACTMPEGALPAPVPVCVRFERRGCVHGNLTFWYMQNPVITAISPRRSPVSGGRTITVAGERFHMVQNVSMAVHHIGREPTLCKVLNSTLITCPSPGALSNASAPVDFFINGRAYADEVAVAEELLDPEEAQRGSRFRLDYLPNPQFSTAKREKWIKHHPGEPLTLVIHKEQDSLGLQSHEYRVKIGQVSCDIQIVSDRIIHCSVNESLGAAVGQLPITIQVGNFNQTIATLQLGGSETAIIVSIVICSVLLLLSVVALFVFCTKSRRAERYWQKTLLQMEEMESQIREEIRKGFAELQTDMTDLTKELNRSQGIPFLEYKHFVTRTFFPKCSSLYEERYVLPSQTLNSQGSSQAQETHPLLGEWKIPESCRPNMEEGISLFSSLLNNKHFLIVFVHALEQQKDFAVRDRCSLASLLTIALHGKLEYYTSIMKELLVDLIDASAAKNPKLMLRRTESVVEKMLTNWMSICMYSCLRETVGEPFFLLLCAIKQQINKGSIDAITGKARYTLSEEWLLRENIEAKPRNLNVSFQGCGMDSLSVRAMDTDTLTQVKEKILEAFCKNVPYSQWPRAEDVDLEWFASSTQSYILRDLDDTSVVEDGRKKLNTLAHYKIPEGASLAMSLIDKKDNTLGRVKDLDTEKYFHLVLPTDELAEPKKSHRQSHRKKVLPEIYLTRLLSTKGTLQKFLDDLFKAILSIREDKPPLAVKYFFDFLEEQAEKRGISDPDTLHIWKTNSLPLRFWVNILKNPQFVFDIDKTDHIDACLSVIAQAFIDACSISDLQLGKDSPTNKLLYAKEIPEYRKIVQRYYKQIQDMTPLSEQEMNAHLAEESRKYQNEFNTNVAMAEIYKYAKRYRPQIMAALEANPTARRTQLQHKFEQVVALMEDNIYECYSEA
Chain of UniProt P78364 (P78364 whole entry, looked up): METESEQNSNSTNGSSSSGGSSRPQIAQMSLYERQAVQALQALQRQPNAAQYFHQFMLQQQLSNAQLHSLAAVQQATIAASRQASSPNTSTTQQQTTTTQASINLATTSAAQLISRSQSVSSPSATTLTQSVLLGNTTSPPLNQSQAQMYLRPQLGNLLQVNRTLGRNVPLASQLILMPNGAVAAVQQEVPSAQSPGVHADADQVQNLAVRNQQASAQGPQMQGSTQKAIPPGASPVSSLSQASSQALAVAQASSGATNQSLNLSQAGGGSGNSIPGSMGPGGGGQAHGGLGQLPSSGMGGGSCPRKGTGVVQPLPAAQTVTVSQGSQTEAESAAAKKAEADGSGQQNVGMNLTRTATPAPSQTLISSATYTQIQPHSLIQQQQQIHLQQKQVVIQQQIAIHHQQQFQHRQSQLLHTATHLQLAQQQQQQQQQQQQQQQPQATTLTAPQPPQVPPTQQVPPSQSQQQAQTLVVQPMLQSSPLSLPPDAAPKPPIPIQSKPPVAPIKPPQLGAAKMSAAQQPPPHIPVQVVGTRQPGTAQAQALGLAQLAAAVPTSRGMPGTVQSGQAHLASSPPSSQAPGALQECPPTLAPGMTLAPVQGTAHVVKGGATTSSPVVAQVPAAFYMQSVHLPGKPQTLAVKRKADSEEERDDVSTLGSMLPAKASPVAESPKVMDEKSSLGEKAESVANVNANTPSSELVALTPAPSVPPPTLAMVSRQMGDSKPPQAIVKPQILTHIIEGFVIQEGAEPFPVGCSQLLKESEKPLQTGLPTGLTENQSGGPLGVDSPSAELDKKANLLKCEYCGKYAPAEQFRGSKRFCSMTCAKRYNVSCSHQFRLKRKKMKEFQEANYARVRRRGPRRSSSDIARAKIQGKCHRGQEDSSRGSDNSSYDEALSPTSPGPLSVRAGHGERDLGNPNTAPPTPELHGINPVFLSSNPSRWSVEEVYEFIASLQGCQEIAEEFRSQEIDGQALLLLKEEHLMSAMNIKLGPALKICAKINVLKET
Chain of UniProt O94806 (O94806 whole entry, looked up): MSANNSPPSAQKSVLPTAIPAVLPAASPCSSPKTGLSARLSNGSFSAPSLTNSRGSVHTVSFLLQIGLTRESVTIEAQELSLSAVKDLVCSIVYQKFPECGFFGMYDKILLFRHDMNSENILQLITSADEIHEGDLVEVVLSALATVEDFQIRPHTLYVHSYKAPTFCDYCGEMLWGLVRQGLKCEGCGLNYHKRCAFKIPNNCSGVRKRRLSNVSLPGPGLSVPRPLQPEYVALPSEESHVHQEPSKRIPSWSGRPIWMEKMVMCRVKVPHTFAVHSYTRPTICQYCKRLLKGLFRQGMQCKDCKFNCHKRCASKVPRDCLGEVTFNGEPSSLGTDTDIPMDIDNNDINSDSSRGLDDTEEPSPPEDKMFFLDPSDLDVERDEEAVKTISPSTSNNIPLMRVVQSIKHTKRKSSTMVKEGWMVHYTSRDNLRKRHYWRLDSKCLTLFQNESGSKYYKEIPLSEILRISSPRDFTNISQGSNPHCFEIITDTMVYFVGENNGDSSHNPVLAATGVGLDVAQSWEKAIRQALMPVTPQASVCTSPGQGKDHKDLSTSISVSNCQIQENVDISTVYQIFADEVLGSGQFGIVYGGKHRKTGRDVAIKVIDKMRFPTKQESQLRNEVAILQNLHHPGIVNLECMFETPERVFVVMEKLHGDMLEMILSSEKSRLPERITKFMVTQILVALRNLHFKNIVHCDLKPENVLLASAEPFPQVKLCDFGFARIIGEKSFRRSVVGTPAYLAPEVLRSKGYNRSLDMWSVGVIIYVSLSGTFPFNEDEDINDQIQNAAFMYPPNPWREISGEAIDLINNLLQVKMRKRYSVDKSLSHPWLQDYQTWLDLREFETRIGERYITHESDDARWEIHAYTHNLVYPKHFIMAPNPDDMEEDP
Chain of UniProt Q9BRQ0 (Q9BRQ0 whole entry, looked up): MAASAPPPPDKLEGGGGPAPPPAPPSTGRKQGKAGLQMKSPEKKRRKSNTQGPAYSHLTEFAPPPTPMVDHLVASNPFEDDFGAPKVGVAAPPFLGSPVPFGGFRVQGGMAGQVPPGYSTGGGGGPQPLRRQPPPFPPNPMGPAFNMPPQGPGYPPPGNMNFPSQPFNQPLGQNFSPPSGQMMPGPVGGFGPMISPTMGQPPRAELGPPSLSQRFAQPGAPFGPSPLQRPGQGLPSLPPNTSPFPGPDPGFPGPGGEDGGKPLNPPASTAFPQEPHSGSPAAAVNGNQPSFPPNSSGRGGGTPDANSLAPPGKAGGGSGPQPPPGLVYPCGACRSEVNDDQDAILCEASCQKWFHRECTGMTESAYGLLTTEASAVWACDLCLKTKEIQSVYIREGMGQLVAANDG
Chain of UniProt Q8TAE6 (Q8TAE6 whole entry, looked up): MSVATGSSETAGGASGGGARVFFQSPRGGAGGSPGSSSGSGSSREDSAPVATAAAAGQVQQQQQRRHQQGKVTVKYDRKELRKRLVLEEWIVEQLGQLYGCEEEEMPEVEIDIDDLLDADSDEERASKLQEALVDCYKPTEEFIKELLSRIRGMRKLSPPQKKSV
Chain of UniProt O60927 (O60927 whole entry, looked up): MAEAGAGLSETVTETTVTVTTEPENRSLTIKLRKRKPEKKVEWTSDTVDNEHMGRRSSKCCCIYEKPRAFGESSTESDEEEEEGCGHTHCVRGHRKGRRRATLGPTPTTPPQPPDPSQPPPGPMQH
Chain of UniProt P60673 (P60673 whole entry, looked up): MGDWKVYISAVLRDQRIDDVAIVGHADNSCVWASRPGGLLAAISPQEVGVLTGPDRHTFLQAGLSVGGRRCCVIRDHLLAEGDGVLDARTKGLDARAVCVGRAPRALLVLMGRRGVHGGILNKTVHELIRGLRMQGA

Target	log2 fold change (alvocidib)	log2 fold change (Tubastatin A)	log2 fold change [1]	log2 fold change (defactinib)	log2 fold change [2]	log2 fold change (alisertib)	log2 fold change (gefitinib)	log2 fold change (pictilisib)	log2 fold change (crizotinib)	log2 fold change [3]	log2 fold change (duvelisib)	log2 fold change (gandotinib)	log2 fold change (doramapimod)	log2 fold change (bafetinib)	log2 fold change [4]	log2 fold change (encorafenib)	log2 fold change [5]	log2 fold change [6]	log2 fold change (lapatinib)	log2 fold change (tozasertib)
PPP2R5C isoform 2 (UniProt Q13362)	-0.004	0.044	-0.028	-0.024	0.001	0.058	-0.062	0.151	0.234	-0.021	-0.064	0.026	-0.043	0.103	-0.005					
PRKD3 (UniProt O94806)	-0.308	-0.014	-0.066	0.059		0.139	-0.051	0.019	-0.199	-0.643 (active)		0.423	-0.075	-0.086	0.46	0.077	0.233	0.087	0.031	0.092
PREP (UniProt H0Y5Y0)	0.082									-0.304		0.113			-0.153			0.03	-0.029	
PCBP2 (UniProt F8W0G4)		-0.009	0.01	0.044	0.033	0.192	0.028	0.087			0.358			-0.223		0.125	-0.006			-0.069
PLXND1 (UniProt Q9Y4D7)		0.111	0.015		-0.123	0.046	0.313	0.018	0.067		-0.031		0.171	-0.461 (active)						
PDE4DIP (UniProt E9PS60)	-0.111		-0.02	0.056	-0.089	0.013	0.005		-0.034	-0.688 (active)	-0.077	0.233	0.075		0.147	-0.059	-0.039			-0.026
PCBP2 (UniProt F8VRH0)	-0.1	0.067	-0.123			0.231	0.045		0.023	-0.116		-0.042	-0.01		0.072			0.096	-0.148	
PPP2CA (UniProt E7ESG8)						0.139	-0.034													
PPME1 (UniProt Q9Y570)			0.125		-0.065			0.038			-0.017			-0.081		-0.029	-0.059	0.014	0.002	0.072
PPP1R14C (UniProt Q8TAE6)	-0.045	-0.033		-0.002	-0.14	-0.044	0.032	-0.025		-0.022	0.121	0.358 (active)		0.041	0.336	0.064	0.014	-0.04	-0.044	0.08
PUF60 isoform 2 (UniProt Q9UHX1)	0.223	0.003	0.264	0.108		-0.076	0.044	-0.003	0.005	1.05 (active)		-0.09	-0.058	-0.006	-0.09	0.039	-0.12	0.038	-0.038	-0.161
PTK2 isoform 2 (UniProt Q05397)			0.003		0.018			0.067			0.298			-0.087		-0.058	-0.129	0.053	0.049	0.125
PHGDH, A0A286YFE1					-0.19			0.114			0.244			-0.313				-0.114	-0.214	
POM121C (UniProt A8CG34)	-0.089	0.124	0.069					0.19		0.007		0.051		0.135	-0.091			-0.076	0.164	
PTMA isoform 2 (UniProt P06454)								-0.053						-0.02						
PIAS2 (UniProt O75928)		-0.092	0.006	-0.348	-0.002	-0.021	-0.091		-0.045		0.075		-0.007			0.006	-0.041			0.048
PPP1R11 (UniProt O60927)	0.048	0.077	0.011		-0.001	-0.081	-0.09	-0.016	-0.069	0.153	-0.054	-0.048	-0.022	0.099	-0.071	0.051	-0.027	-0.041	0.01	0.022
PHC1 (UniProt P78364)				0.005	0.184	-0.017	-0.101	-0.025	0.063		-0.025		-0.254	0		0.059	-0.062			0.022
PYGO2 (UniProt Q9BRQ0)	0.01	-0.019	0.032		0.131	-0.011	-0.026	-0.038	0.067	0.014	-0.046	0.078	0.032	-0.046	-0.022	-0.031	-0.121			-0.076
PFN3 (UniProt P60673)	-0.182			-0.109		-0.047	0.075		-0.046	-0.458		0.119	0.083		0.193	0.125	-0.28	0.154	-0.199	0.155
PRRG1 (UniProt O14668)		-0.032																		
PFN1 (UniProt I3L3D5)	0.045	-0.01				0.028	0.062	-0.062		0.524 (active)		-0.15		-0.19	0.015	0.157	0.058	-0.195	0.066	-0.051
PHOSPHO2 (UniProt C9JD35)									0.02				-0.084			0.018	-0.36			0.234
PNPLA4 (UniProt P41247)	0.074	0.147		-0.148	-0.17				-0.098	0.121	0.021	-0.019	0.825 (active)		-0.138	-0.076	0.125			-0.011
POLR2F (UniProt U3KPV3)					-0.059						0.012					0.177	-0.182			0.109
